Bioassay records deposited in PubChem BioAssay by National Center for Advancing Translational Sciences (NCATS).
Hits are enriched below; roughly 21% of the tested compounds scored in any of these assays.
Shiga inhibitor: blocks Shiga toxin action in Vero cells; hit rate 9.2% among 290,000; Vero cells, Shiga toxin protein synthesis inhibition reporter; inhibition, % at 38.7 µM; in the data active = inhibition mostly above about 28%, no sharp cut-off; inactive = mostly below about 43%
HCV inh: HCV inhibition; Huh7.5.1 HCVcc-Cre infection, luciferase reporter, 44 h; Potency, µM (series often up to 41.8 µM), most hits filed as inhibitors; hit rate 3.4% among 340,000
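After 44 h co-culture of compound, cells and HCVcc-Cre (~0.5 moi), substrate is added for 15 min at room temperature and luciferase measured over 15 sec. Cells were seeded at 1,000/well and pre-cultured 4 h.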
Pf growth 48h: inhibits P. falciparum growth in the first generation, 48 h; P. falciparum luciferase growth in erythrocytes, 48 h; Potency, µM (top dose mostly 28.7 µM), actives largely listed as inhibitors; hit rate 5.9% among 310,000
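First compound was added to culture medium, then infected red cells at 0.1% parasitemia and 2% hematocrit (final). After incubation at 37 C under 5% CO2, luciferase detection reagent was dispensed and light output recorded.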
HCMV inh: blocks human cytomegalovirus replication | HFF cells, HCMV-luciferase reporter, 72 h; active compounds read low | activity change, negative = inhibition, % at 57.5 µM | hit rate 4.5% among 410,000; in the data active = activity change below about -60%; inconclusive = no clear call, values can overlap the other calls; inactive = above about -39%
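Screen run at 2 compound doses on HFFs infected with reporter HCMV, MOI 1 PFU/cell. Luciferase activity from cell lysates at 72 h post infection gave inhibition relative to buffer-only and Salinomycin wells.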
CHX counter: affects cycloheximide protein synthesis inhibition readout, counter-screen; cell reporter, cycloheximide protein synthesis inhibition counterscreen; max response, %; hit rate 12% among 300,000; AID 2314; in the data active = max response mostly above about 13%, no sharp cut-off; inactive = mostly below about 14%; note: read at 38.3 µM for the half of the compounds with a filed dose
Pf growth 96h: inhibits malaria parasite growth, 96 h; P. falciparum luciferase reporter growth, 96 h; AID 504834; hit rate 6.9% among 320,000; Potency, µM (top dose mostly 28.7 µM), most hits filed as inhibitors
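Infected RBCs, 2% Hct / 0.05% parasitemia final; luciferase-reporter P. falciparum; cpd 96 h, 37 C, 5% CO2; luciferase detection reagent; luminescence.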
Each line names hits and unclear results; the compound was inactive in the other large screens. Unless noted, calls come from the whole dose curve; as a rule, active = well fitted inhibition curve with a large enough effect; inconclusive = small, poorly fitted or top-dose-only effect, or another doubt; inactive = no such curve, though single readings can be large or run the other way.

CC1(C)C(=O)Nc2ccccc2N1C(=O)COC(=O)CNS(=O)(=O)c1ccc(F)c(F)c1F	none (no result: Shiga inhibitor, CHX counter)
CON(C)S(=O)(=O)c1ccc2c(c1)N(Cc1ccc(C)cc1)C(=O)C1CCCN21 (configuration not stated)	Pf growth 48h inconclusive, Pf growth 96h 0.83µM
CCNC(=O)CC1SC(=Nc2ccc(Cl)cc2)N(CC)C1=O (configuration not stated)	Pf growth 96h inconclusive
Cc1ccc(C(CNS(=O)(=O)c2ccc([N+](=O)[O-])cc2)N2CCN(C)CC2)cc1 (configuration not stated)	HCV inh 11µM, Pf growth 48h inconclusive, Pf growth 96h inconclusive (no result: Shiga inhibitor, CHX counter)
Cc1csc(NC(=O)CCC(=O)c2cccs2)n1	Pf growth 48h inconclusive, CHX counter 19, Pf growth 96h inconclusive
CC1CCN(CC(=O)Nc2ccccc2C#N)CC1	HCMV inh inconclusive (no result: Pf growth 96h)
CCOC(=O)N1CCc2c(sc(NC(C)=O)c2C(N)=O)C1	none (no result: Shiga inhibitor, Pf growth 48h, CHX counter, Pf growth 96h)
Cc1ccc(NCCC(=O)c2cccs2)cc1C	Shiga inhibitor 57.6, CHX counter 49.0
CCOC(=O)C1CCN(C(=O)COc2ccc(Br)cc2C)CC1	none
N#C/C(=C(/O)COC(=O)COc1cccc(Br)c1)c1nc2ccccc2[nH]1	HCMV inh -78.4, Pf growth 96h inconclusive
CC(C)COc1cccc(C(=O)N(CC(=O)Nc2ccccc2C(F)(F)F)Cc2ccco2)c1	HCV inh inconclusive, Pf growth 48h inconclusive, Pf growth 96h inconclusive (no result: Shiga inhibitor, CHX counter)
CC(=O)c1ccc(NC(=O)C2CC(=O)N(Cc3ccccc3)C2)cc1 (configuration not stated)	Shiga inhibitor 101.0, CHX counter 28.8 (no result: Pf growth 96h)
COc1ccc(NC(=O)C2CCCC2)cn1	none
CCOC(=O)c1c(C)nc2c(c1-c1cc(OC)ccc1OC)C(=O)c1ccccc1-2	HCV inh inconclusive
CCOC(=O)c1ccc(N2C(=O)c3n[nH]c(-c4cccs4)c3C2c2ccc(Cl)cc2Cl)cc1 (configuration not stated)	HCMV inh -107 (no result: Shiga inhibitor, HCV inh, Pf growth 48h, CHX counter, Pf growth 96h)
COc1ccc(OC(C)C(=O)Nc2ccc([N+](=O)[O-])cc2)cc1 (configuration not stated)	Pf growth 48h inconclusive, Pf growth 96h 15µM
Cc1ccc(N(C(=O)CCC(=O)Nc2cc(C)on2)C(C(=O)NC2CCCC2)c2cccs2)cc1 (configuration not stated)	HCV inh inconclusive, Pf growth 48h 11.7µM (no result: Pf growth 96h)
C/C=C(\C)C(=O)OC(C)(C)[C@H]1Cc2cc3ccc(=O)oc3cc2O1	none
CC1=CC(C)(C)N(C(=O)c2ccc(F)cc2)c2cc3c(cc21)OCO3	Pf growth 48h 12µM, HCMV inh inconclusive
CCc1nc(SCc2ccccc2C#N)n[nH]1	Pf growth 96h 9.3µM
Cc1ccc(NC(=O)Cc2ccsc2)cc1Cl	Shiga inhibitor 56, CHX counter 25
O=C(NC1CC1)C1CC(=O)N(c2cccc(Cl)c2)C1 (configuration not stated)	Pf growth 48h 10.4µM, Pf growth 96h inconclusive
Cc1c(C)n(Cc2ccccc2)c2ncnc(Cl)c12	HCV inh inconclusive, HCMV inh -88
COc1ccc(CN2CCNC(=O)C2CC(=O)NC2CCC2)c(OC)c1 (configuration not stated)	Pf growth 96h 14.7µM
CCOc1ccc(NC(=O)CSc2nnc(CNC(=O)C34CC5CC(CC(C5)C3)C4)n2CC)cc1	none (no result: Shiga inhibitor, HCV inh, Pf growth 48h, CHX counter, Pf growth 96h)
COc1ccc(N2CCN(C(=O)NC(=O)c3ccccc3)CC2)cc1	Pf growth 48h inconclusive, Pf growth 96h inconclusive
COc1cccc(C(=O)Nc2nnc(S(=O)(=O)N(C)Cc3ccc(F)cc3)s2)c1	none
CCOC(=O)c1ccc(NC(=O)N2CCN(Cc3cccc(F)c3)CC2)cc1	HCV inh inconclusive, Pf growth 48h inconclusive
COc1ccccc1-n1c(C)c2c(OC)cccc(=O)c2c1C	Pf growth 48h 4.15µM
COc1cccc(NC(=O)CN2C(=O)NC3(CCCc4ccccc43)C2=O)c1 (configuration not stated)	Pf growth 96h 4.7µM (no result: Shiga inhibitor, CHX counter)
COc1cc(Cl)ccc1OCc1cc(C(=O)N2CCC(N(C)C)C2)no1 (configuration not stated)	Pf growth 96h inconclusive
CCCN1C(=O)S/C(=C\c2ccc(N3CCOCC3)o2)C1=O	Shiga inhibitor 98, CHX counter 41
CCN(Cc1nc2cc(Cl)ccc2c(=O)[nH]1)C(=O)c1ccc(C)c(NC(=O)c2ccco2)c1	HCV inh inconclusive, Pf growth 48h 9.3µM, Pf growth 96h 8.3µM (no result: Shiga inhibitor, CHX counter)
